Data from PubChem BioAssay AID800 (PCMD, 2007).
Screen size: about 220,000 compounds; about 650 (0.3%) were called active. What follows is part of a selection rich in actives, with near analogues and random picks from the rest. A number with no mark means an inactive call. Cut-off read from the data, not from the text of the source: active = inhibition above about 40%; inactive = the rest.

These molecules were tested against Coagulation factor XII (Homo sapiens) (UniProt P00748) (assay: human FXIIa protease inhibitors, primary screen, biochemical, 1536-well (AID 800;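 note: 0% = enzyme with no compound and 100% = blank without enzyme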)). Details: purified FXIIa, Boc-QGR-AMC fluorogenic substrate, 2 h; at 5 µM; stronger effect = higher value.
Coagulation factor XII (Homo sapiens), sequence (P00748 20-372 limits assumed): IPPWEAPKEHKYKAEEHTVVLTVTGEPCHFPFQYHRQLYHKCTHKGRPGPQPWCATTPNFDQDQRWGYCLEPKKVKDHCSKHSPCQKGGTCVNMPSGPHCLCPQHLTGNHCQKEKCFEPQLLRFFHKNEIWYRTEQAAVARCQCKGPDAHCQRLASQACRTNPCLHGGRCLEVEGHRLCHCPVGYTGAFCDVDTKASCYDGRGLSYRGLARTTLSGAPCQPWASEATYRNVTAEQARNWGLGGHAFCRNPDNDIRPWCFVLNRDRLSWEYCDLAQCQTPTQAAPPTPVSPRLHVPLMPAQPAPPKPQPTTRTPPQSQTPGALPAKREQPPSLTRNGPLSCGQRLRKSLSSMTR
Coagulation factor XII (Homo sapiens), sequence (P00748 373-615 limits assumed): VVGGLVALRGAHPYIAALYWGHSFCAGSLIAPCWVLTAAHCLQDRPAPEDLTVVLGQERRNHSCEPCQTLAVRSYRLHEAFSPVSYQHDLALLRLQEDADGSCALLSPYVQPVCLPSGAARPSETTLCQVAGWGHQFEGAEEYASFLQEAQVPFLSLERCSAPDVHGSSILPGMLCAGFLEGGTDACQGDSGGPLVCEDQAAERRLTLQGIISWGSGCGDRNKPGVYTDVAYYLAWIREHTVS
In the case of `CCOC(=O)c1cc(C)nc(S(C)(=O)=O)c1C#N`, the inhibition is reported as 2.84%. `Cc1ccc(NC(=O)Nc2cc(-c3ccccc3)nn2C)cc1Cl` gave an inhibition of -1.26%. `CN(C)/C=C1\C=C(c2ccccc2)OC1=O` was tested, and the inhibition was 49.5% (active). Molecule `CC(NC(=S)Nc1ccc(OC(F)F)cc1)c1ccc(F)cc1` (centres undefined) has an inhibition of 10.5%. With `O=C(Nc1ccc(F)cc1)c1cc2c(s1)CCCC2` the inhibition was 8.77%. For `CN(C)S(=O)(=O)c1ccc(NC(=O)COC(=O)Cn2[nH]c(=O)c3ccccc3c2=O)cc1`, the inhibition was -3.32%. In the case of `COc1ccc(C(CC(=O)N2CCN(c3ccccc3)CC2)c2c(O)cc(OC)cc2OC)cc1` (centres undefined), the inhibition is reported as 1.72%. In the case of `CCOC(=O)c1c(NC(=O)c2ccc(Br)o2)sc2c1CCCC2`, the inhibition is reported as 44% (active). With `O=C(NNC(=S)NCc1ccccc1)c1ccc(OC(F)F)cc1` the inhibition was -6.41%. With `CCOCC(=O)Nc1sc2c(c1C(=O)OCC)CCCC2` the inhibition was 5.03%. `Nc1nnc(SCC(=O)NC2CCCc3ccccc32)s1` (centres undefined) gave an inhibition of -2.74%. In the case of `C#CCOCCOCCOCCNc1nc(N2CCN(C(=O)[C@H](CCC(=O)O)n3cc(C(N)CO)nn3)CC2)nc(N2CCN(C(=O)[C@H](CCCCN)n3cc(C(N)CC(C)C)nn3)CC2)n1` (some centres undefined), the inhibition is reported as 5.53%. `Cc1ccc(Nc2c3c(nc4ccccc24)CCC3)cc1` showed an inhibition of 9.63%. Molecule `COc1ccccc1C1CCN(C(=S)Nc2ccc(Br)cc2)CC1` has an inhibition of 3.05%. In the case of `CCCCN1Cc2c(nc3cc(-c4ccccc4)[nH]n3c2=O)C1=O`, the inhibition is reported as -5.1%. `Nc1ccccc1C(=O)NC1CCCCNC1=O` (centres undefined) was tested, and the inhibition was 3.81%. Molecule `Cc1noc(C)c1C(=O)OCC(=O)N1CCN(S(=O)(=O)c2ccc3ccccc3c2)CC1` has an inhibition of 1.83%. Molecule `CC(C)c1nc(SCC(=O)NC(=O)NC(C)(C)C)n[nH]1` has an inhibition of 12.8%. `CC(C)(C)C(=O)Nc1c(Br)c(C2CC2)nn1-c1ccccc1` showed an inhibition of 6.88%. `CCOC(=O)c1cnc(COc2ccccc2Cl)[nH]c1=O` showed an inhibition of 3.67%. Molecule `Cc1cc(-n2cnc(-c3cn(C)nc3C)n2)no1` has an inhibition of 11.1%. `S=c1[nH]c2ccccc2c2ccccc12` gave an inhibition of 2.88%. In the case of `Cc1cccc(NC(=O)c2cc(N3C(=O)CCC3=O)ccc2Cl)n1`, the inhibition is reported as 50.5% (active). Molecule `CCOc1c(Nc2cccc(Cl)c2)c(=O)c1=O` has an inhibition of 8.16%. `O=C(CS(=O)(=O)c1cn(Cc2cccc(F)c2)c2ccccc12)N1CCCCC1` showed an inhibition of 14.4%. `C=CCCN(Cc1ccccc1)S(=O)(=O)c1ccccc1Br` showed an inhibition of 5.98%. Molecule `O=C(CN1C(=O)CC(c2ccccc2)=Nc2ccccc21)NC1CCCCC1` has an inhibition of 12.2%. Molecule `CC(C)c1ccc(NC(=S)NC2CC3C=CC2C3)cc1` (centres undefined) has an inhibition of 3.63%. `CC1Cc2ccccc2N1CC(=O)Nc1ccc(S(N)(=O)=O)cc1` (centres undefined) gave an inhibition of 7.97%. For `CC(=O)c1ccc(NC(=O)C2CC(=O)Nc3nc4ccccc4n32)cc1` (centres undefined), the inhibition was 8.34%. `CCCc1c(C(=O)Nc2ccc(F)cc2)cnn1-c1ccccc1` was tested, and the inhibition was -0.53%. Molecule `COc1cc(NC(=O)c2cncc(-c3ccc(C#N)cc3)c2)cc(C(=O)Nc2cccc(C(F)(F)F)c2)c1` has an inhibition of 3.5%. In the case of `Cc1onc(-c2ccc(Cl)cc2)c1-c1ccnn1S(=O)(=O)c1ccc(Cl)cc1`, the inhibition is reported as 3.87%. Molecule `COP1(=O)C[C@@H](O)[C@@H](O)[C@@H](COCc2ccccc2)O1` (some centres undefined) has an inhibition of 5.94%. With `COC(=O)c1ccc(Oc2nc(NC(C)C)nc(SC)n2)cc1` the inhibition was 44% (active). `FC(F)(F)c1ccnc(Oc2ccc(C3=NCCS3)cc2)c1` was tested, and the inhibition was 9.29%. Molecule `CCc1ccc[n+](-c2nc([O-])sc2C=O)c1` has an inhibition of 9.94%. In the case of `Brc1ccc(-c2nn[nH]n2)cc1`, the inhibition is reported as 12.5%. For `CC1Cc2ccccc2N1S(=O)(=O)c1ccc(Cl)nc1` (centres undefined), the inhibition was 1.69%. For `CCOC(=O)c1cn(CC)c2cc(F)c(F)cc2c1=O`, the inhibition was 4.45%. In the case of `O=C(Cc1ccccc1)Nc1c(Cl)ccc2nsnc12`, the inhibition is reported as 2.05%. `Cc1ccc(SCc2c(C(=O)N/N=C/C3CC=CCC3)nnn2-c2nonc2N)cc1` (centres undefined) gave an inhibition of 9.39%. `O=C1CCC(=O)N(O)CCCCCNC(=O)CCC(=O)N(O)CCCCCNC(=O)CCC(=O)N(O)CCCCCN1` was tested, and the inhibition was 6.14%. In the case of `COC(=O)c1c(C)oc(C)c1S(=O)(=O)NCc1ccc(Cl)cc1`, the inhibition is reported as 6.03%. With `CCOC(=O)CSc1nc(C)c(Oc2ccc(Cl)cc2Cl)c(=O)[nH]1` the inhibition was 10.3%. `CCC1SC(CC)C(=O)N(CC(=O)NC2CCCCC2)C1=O` (centres undefined) was tested, and the inhibition was 101% (active). `O=C(CSC(=S)N1CCCCC1)c1c(F)cccc1F` was tested, and the inhibition was 6.72%. Molecule `Cc1ccc(C2=C/C(=C\c3cccnc3)C(=O)O2)cc1` has an inhibition of 10.9%. Molecule `CCOC(=O)c1nnn2c1nc(N1CCN(c3ccccc3)CC1)c1ccccc12` has an inhibition of 5.24%. Molecule `Cc1nn2c(NCCN(C)C)c3c(nc2c1-c1ccccc1)CCC3` has an inhibition of 10.3%. `Cc1ccc(NNC(=O)c2cccs2)cc1Cl` gave an inhibition of 8.48%. Work on `COc1ccc(CNC(=O)C2CC(c3ccc(C(F)(F)F)cc3)=NO2)cc1` (centres undefined) yielded an inhibition of 7.68%. `Cc1ccc(-n2ncc3c(=O)[nH]cnc32)c(C)c1` was tested, and the inhibition was 54% (active). `COC(C[C@@H](O)[C@H](C)[C@H](O)COCc1ccccc1)OC` was tested, and the inhibition was 4.52%. For `CCc1nnc(NC(=O)CCC(=O)O)s1`, the inhibition was 13.2%. `C=C1CCN([C@H](C(=O)NCc2cc(OC)c(OC)c(OC)c2)C(C)C)S(=O)(=O)c2ccccc21` was tested, and the inhibition was 4.35%. `C/C(=N/Nc1nc(-c2ccccc2)c(CC(=O)O)s1)c1ccccc1` gave an inhibition of 10.1%. `Cc1ccc(S(=O)(=O)NC(=O)N2CCCN(Cc3ccc(F)cc3)CC2)cc1` was tested, and the inhibition was 3.56%. `O=C(O)C1CCN(C(=O)c2cc(F)cc3c2OCOC3)CC1` showed an inhibition of 4.37%. In the case of `COc1ccc(OCC(=O)N2CCN(C(=O)c3cccs3)CC2)cc1`, the inhibition is reported as 0.82%. `Cc1ccc(/C=C/C(=O)O)cc1S(=O)(=O)N1CCC(Cc2ccccc2)CC1` gave an inhibition of 6.76%. Work on `COC(=O)c1ccc(-c2noc(CN(Cc3ccccn3)CC3CCCO3)n2)cc1` (centres undefined) yielded an inhibition of 14.6%. Molecule `CCOC(=O)COc1nc(C)cc(C(F)(F)F)c1C#N` has an inhibition of -0.55%. `COC(=O)c1ccc(Oc2nc(Nc3ccc(F)cc3)nc(N3CCCC3)n2)cc1` was tested, and the inhibition was -2.89%. `O=C(CS(=O)(=O)c1cn(Cc2ccc(Cl)cc2)c2ccccc12)N1CCOCC1` was tested, and the inhibition was 45.4% (active). In the case of `Cc1cc(Cl)ccc1NNC(=O)c1snnc1C`, the inhibition is reported as 7.13%. `Cc1cc(C)c(NC(=O)CN2C(=O)NC(Cc3ccccc3)C2=O)c(C)c1` (centres undefined) was tested, and the inhibition was 0.73%. `CC1CC(C)(C)n2c(O)c(N=NC(N)=S)c3cccc1c32` (centres undefined) showed an inhibition of 30.2%. `CCCCCCNS(=O)(=O)c1ccccc1Br` gave an inhibition of 9.21%. `O=C(NCc1cccnc1)c1cnc2ccccc2n1` gave an inhibition of 8.13%. `Fc1ccc(-c2csc(-c3ccc(C4SCCS4)cc3)n2)cc1F` was tested, and the inhibition was 7.1%. Work on `CS(=O)(=O)c1ccc2nc(NC(=O)c3ccc(N4CCCC4=O)cc3)sc2c1` yielded an inhibition of 1.85%. In the case of `COCCCn1c(-c2cccs2)nc2nc3ccccc3nc21`, the inhibition is reported as -19.8%. `COc1cccc(Nc2nnc(SCC(=O)N3CC(=O)Nc4ccccc43)s2)c1` showed an inhibition of 5.5%. In the case of `CCN1CC(CN(C)Cc2nc(-c3ccc(Cl)cc3)no2)CC1=O` (centres undefined), the inhibition is reported as 7.51%. For `O=C(Nc1cccnc1Oc1ncnc2cc(Cl)ccc12)c1ccc(F)cc1`, the inhibition was 0.47%. `CN(C)c1ccnc2sc3c(=O)n(Cc4ccccc4)cnc3c12` was tested, and the inhibition was 2.78%. `COC(=O)CCCC1=CC2=CC(=O)C(C)(OC(=O)c3cccs3)C(=O)C2=CN1CC(C)C` (centres undefined) gave an inhibition of 7.73%. Work on `CC(C)C(=O)N1CCC2(CC1)Oc1ccc(F)cc1C(=O)C21CC(c2ccccc2)=NO1` (centres undefined) yielded an inhibition of 8.49%. With `Cc1cc(NC(=O)c2cccc(N3C(=O)CCC3=O)c2)no1` the inhibition was 16.7%. `Cc1nc(C(=O)NCc2ccccc2)sc1C1(C)CC(c2cccnc2)=NO1` (centres undefined) gave an inhibition of 6.55%. For `COc1ccc2c(c1)c1ncn(Cc3ccccn3)c(=O)c1n2C`, the inhibition was -1.96%. `C/C(=N/NC(=O)CC(=O)N/N=C(\C)c1ccc([N+](=O)[O-])cc1)c1ccc([N+](=O)[O-])cc1` gave an inhibition of 6.83%. In the case of `NC(=O)c1nnsc1-c1ccc(-c2snnc2C(N)=O)cc1`, the inhibition is reported as -1.04%. For `CCc1ccc2nc(Nc3ncc(C(C)=O)c(C)n3)nc(C)c2c1`, the inhibition was 6.31%. With `Nc1nnn(CC(=O)N/N=C/c2ccc(O)cc2)n1` the inhibition was 16.2%. For `c1ccc(-n2cccc2)c(N2CCCCC2)c1`, the inhibition was 46.9% (active). With `c1ccc(-c2cc(N3CCCCC3)c3ccccc3n2)cc1` the inhibition was 16%. In the case of `CC(C)(C)NC(=O)/C(=C/c1cccnc1)NC(=O)c1ccco1`, the inhibition is reported as 15.3%. With `C/C=C(/C)C(=O)O[C@@H]1c2cc3c(c4c2[C@@]2(CO4)C(=O)C(OC)=C(OC)C=C2C[C@@H](C)[C@H]1C)OCO3` the inhibition was 12.9%. For `O=C(c1ccc(Cl)cc1)N1N=C(c2ccccn2)CC1(O)C(F)(F)F` (centres undefined), the inhibition was 8.52%. With `CCCCC1=CC2=CC(=O)C(C)(OC(=O)CC)C(=O)C2=CN1CCCOC(C)C` (centres undefined) the inhibition was 7.98%. `O=c1cc(CCl)nc2scc(-c3ccccc3)n12` was tested, and the inhibition was 6.87%. `N#Cc1c(NCCO)ccc([N+](=O)[O-])c1NCCO` was tested, and the inhibition was 12.3%.
